Cruzain inh Det = qHTS Assay for Promiscuous and Specific Inhibitors of Cruzain (with detergent) | 200,000 compounds, 0.43% hits | AID 1478, 2009 | Cruzipain (Trypanosoma cruzi), P25779 | purified cruzain, Z-FR-AMC fluorescence, 0.01% Triton | Potency, µM, for the others: max response, negative = inhibition, usual class: inhibitors;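 note: plate controls were neutral wells for no effect and buffer without enzyme for full effect; nearly all actives have a fitted effect of over 40% in size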
Target sequence (P25779 123-467 limits assumed): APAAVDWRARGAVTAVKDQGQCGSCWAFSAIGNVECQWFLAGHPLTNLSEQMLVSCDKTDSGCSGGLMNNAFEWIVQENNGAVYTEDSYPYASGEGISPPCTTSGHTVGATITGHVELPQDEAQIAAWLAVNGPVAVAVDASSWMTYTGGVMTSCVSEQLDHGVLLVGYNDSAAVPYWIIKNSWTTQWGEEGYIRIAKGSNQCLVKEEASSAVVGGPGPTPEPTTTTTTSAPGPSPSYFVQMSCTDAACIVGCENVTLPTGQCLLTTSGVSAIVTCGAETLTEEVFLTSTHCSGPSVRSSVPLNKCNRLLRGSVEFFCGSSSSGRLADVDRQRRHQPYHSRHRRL
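Detergent-containing run (0.01% Triton X-100) in acetate buffer pH 5.5 with 5 mM DTT: enzyme at 1.5 nM final, 15 min compound preincubation at room temperature, then 2 uM Z-FR-AMC substrate. Activity taken as 60 s fluorescence increase at 360/450 nm.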
Cruzain inh noDet = qHTS Assay for Promiscuous and Specific Inhibitors of Cruzain (without detergent); Potency, µM, without a hit: max response, negative = inhibition, usual class: inhibitors; Cruzipain (Trypanosoma cruzi), P25779; AID 1476, 2009; 200,000 compounds, 2.3% hits; purified cruzain, Z-FR-AMC fluorescence, no detergent;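 note: plate controls were enzyme without inhibitor for no effect and buffer without enzyme for full effect; nearly all actives have a fitted effect of over 40% in size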
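Purified cruzain at 1.5 nM, pre-incubated 15 min with compound at room temperature in 100 mM sodium acetate pH 5.5, 5 mM DTT, 0.00005% Triton X-100. Reaction started with 2 uM Z-FR-AMC; AMC fluorescence increase over 60 s gives rate.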
Papain counter = qHTS Assay for Inhibitors of Papain: Counterscreen for Cruzain Assay | shares compounds with Cruzain inh Det | purified papain, Z-FR-AMC fluorescence cleavage | Potency, µM, without a hit: max response, negative = inhibition, hits mostly inhibitors | 410 compounds, 41% hits | AID 2161, 2009;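 note: 0% = no-compound wells and -100% = no-enzyme wells; nearly all actives have a fitted effect of over 35% in size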
Target sequence (P00784 whole entry, looked up): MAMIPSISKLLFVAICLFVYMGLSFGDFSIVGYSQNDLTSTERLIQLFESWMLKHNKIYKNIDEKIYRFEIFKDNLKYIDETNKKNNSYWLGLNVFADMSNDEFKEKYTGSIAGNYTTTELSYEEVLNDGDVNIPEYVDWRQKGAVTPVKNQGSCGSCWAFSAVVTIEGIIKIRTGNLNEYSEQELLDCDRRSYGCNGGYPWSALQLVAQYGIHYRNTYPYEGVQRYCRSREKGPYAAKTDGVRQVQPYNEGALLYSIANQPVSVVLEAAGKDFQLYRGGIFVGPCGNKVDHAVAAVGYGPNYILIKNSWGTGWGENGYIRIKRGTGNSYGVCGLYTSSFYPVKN
Numbers without * were called inactive; ? = inconclusive; . = no result shown. Shown are actives, neighbours in structure and some others; about 2.4% of the full set was active somewhere. Calls come from the whole dose curve; as a rule, active = well fitted curve in the direction sought with a large enough effect; inconclusive = small, poorly fitted or top-dose-only effect, or another doubt; inactive = no such curve, though single readings can be large; an effect the other way counts as inactive or inconclusive. Potency is the fitted concentration of half-maximal effect.

SMILES	Cruzain inh Det	Cruzain inh noDet	Papain counter
CCC(C)(C)C1CCc2c(sc(NC(=O)C3c4ccccc4Oc4ccccc43)c2C(N)=O)C1 (configuration not stated)	-2%	-2%	.
c1ccc(Nc2ccc(Nc3ccccc3)cc2)cc1	-7%	2%	.
Cc1ccc(-c2nnc(SCC(=O)Nc3sc(C)c(C)c3C#N)n2C)cc1	1%	?	.
O=[N+]([O-])c1cc(S(=O)(=O)Nc2cccc(C(F)(F)F)c2)ccc1-n1nnc2ccccc21	4µM*	10µM*	28µM*
Cc1cccc2cc(CN(Cc3cccs3)Cc3nnnn3Cc3ccccc3)c(=O)[nH]c12	-1%	0%	.
c1ccc2sc(N3CCN(Cc4ccc5c(c4)OCO5)CC3)nc2c1	0%	3%	.
COc1cccc(C2C(=O)N(C3CCCCC3)CC(=O)N2Cc2ccc(Cl)cc2)c1 (configuration not stated)	0%	-8%	.
CC(C)n1cc(/C=N/NC(=O)COc2cccc3cccnc23)c2ccccc21	-5%	?	.
CCc1ccc2[nH]c(=O)c(CN(Cc3ccccc3)Cc3nnnn3Cc3ccccc3)cc2c1	.	.	-11%
Cn1c(=O)[nH]c2cc(-c3noc(-c4ccc(F)cc4)n3)ccc21	0%	10%	.
CCCc1nc2ccccc2n1CCOc1ccccc1	-6%	0%	.
CCNc1nc(NOC)nc(OCC#N)n1	-1%	-3%	.
CCc1noc(-c2ccc(N3CCCCC3C)c([N+](=O)[O-])c2)n1 (configuration not stated)	-4%	14%	.
O=C(CSc1ncc2c(n1)-c1ccccc1N(Cc1ccc(F)cc1)S2(=O)=O)c1ccc(Br)cc1	-3%	?	.
COc1cccc(OC)c1-c1nn2c(-c3n[nH]c4c3CCC4)nnc2s1	.	.	16µM*
COc1cccc(-n2c(=O)c3sc4ccccc4c3n(CC(=O)Nc3ccccc3OC)c2=O)c1	-2%	-3%	.
O=C(Nc1nc(-c2ccccc2)c(-c2ccccc2)s1)c1ccc(S(=O)(=O)N(CCCl)CCCl)cc1	-2%	4µM*	17%
COc1cc(/C=C/C(=O)c2ccc(NS(=O)(=O)c3ccc(C)cc3)cc2)cc(OC)c1O	-6%	?	.
CC(=O)C1CCC2C3CCC4CC(O)CCC4(C)C3CC(O)C12C (configuration not stated)	2%	6%	.
COC(=O)CCC(C)C1CCC2C3C(O)C[C@@H]4CC(O)CC[C@@]4(C)C3CC(O)[C@]12C (some centres not stated)	0%	?	3%
Cc1ccc(-c2onc(C)c2C)cc1S(=O)(=O)NCc1cccs1	-7%	1%	.
O=C(CSc1nc(Nc2ccccc2)c2ccccc2n1)c1ccc(Cl)cc1	-3%	?	.
O=C(NCCc1nc2ccccc2n1CCCOc1ccccc1)C1CCCCC1	.	.	-20%
Cc1nc(-c2ccc(C)c(S(=O)(=O)N3CCC(C(=O)NCc4ccc(F)cc4)CC3)c2)no1	1%	-3%	.
CCN1C(=O)/C(=C/C=C2/Sc3ccc4ccccc4c3N2CCO)SC1=S	-3%	-21%	.
SMILES	Cruzain inh Det	Cruzain inh noDet	Papain counter
Cc1ccc(COc2ccc3oc(-c4ccccc4)c(C(=O)O)c3c2)cc1	?	20µM*	32µM*
COc1cc([C@H]2c3[nH]c4ccccc4c3C[C@H]3C(=O)N4[C@@H](c5cc(OC)c(OC)c(OC)c5)c5[nH]c6ccccc6c5C[C@H]4C(=O)N23)cc(OC)c1OC	2%	5%	.
O=C(N/N=C\c1ccccc1O)c1ccccc1O	-10%	32µM*	7%
COc1ccc(-c2cc(C(=O)Nc3sc4c(c3C(N)=O)CCC(C)C4)no2)cc1 (configuration not stated)	-2%	-4%	.
CCSc1nnc(NC(=O)c2ccc(Br)s2)s1	-2%	25µM*	14%
COc1ccc(OCCn2c(CCNC(=O)C3CCCCC3)nc3ccccc32)cc1	.	.	-17%
C#CCOCCOCCOCCNc1nc(N2CCN(C(=O)[C@H](C)n3cc(CCCN=C(N)N)nn3)CC2)nc(N2CCN(C(=O)[C@H](CCCCN)n3cc(CCCC)nn3)CC2)n1	-15%	0%	.
O=C(Nc1ccc(N2CCCC2)cc1)c1ccc(Br)o1	?	7.9µM*	26%
CCOC(=O)c1ccc(N=Cc2nc3ccccc3n2C)cc1	-1%	4%	.
COc1ccc(C2CC(=O)c3c([nH]c(C(=O)OCCOc4ccccc4)c3C)C2)cc1OC (configuration not stated)	0%	3%	.
Clc1ccc2[nH]c3c(NCCCN4CCOCC4)ncnc3c2c1	16µM*	13µM*	4%
Cc1onc(-c2ccccc2Cl)c1C(=O)Nc1nnc(-c2ccc(Cl)cc2Cl)s1	-2%	?	.
Cn1nc(-c2cccnc2)nc2c(=O)n(C)c(=O)nc1-2	.	.	3%
O=C(NCCc1nc2ccccc2[nH]1)c1cc([N+](=O)[O-])cc([N+](=O)[O-])c1	3.5µM*	-4%	5%
OCCN(CCO)c1ncnc2c1sc1nc(N3CCOCC3)c3c(c12)CCCC3	-11%	?	.
COc1cccc(Cn2c(=O)c(-c3cccs3)nc3cnc(N(C)C)nc32)c1	0%	1%	.
Cc1c(C(=O)N2CCCCCC2)c(S(=O)(=O)Nc2ccc(OC(F)(F)F)cc2)c(C)n1C	-4%	?	.
Cc1nc2c(=O)n(C)c(=O)nc-2n(C)n1	1µM*	0.5µM*	-1%
CCNc1nc(C#N)nc(NCC)n1	.	.	-8%
COc1ccc(Cc2ccc3[nH]c(=O)cc(C)c3c2)cc1S(=O)(=O)O	2%	-5%	.
COc1cccc(CNC(=O)c2cc(-c3ccc(Cl)cc3)n[nH]2)c1	-10%	-4%	.
O=C(NCCc1nc2ccccc2n1CCCCOc1ccccc1)C1CCCCC1	.	.	25µM*
N#Cc1nc(Nc2cccc([N+](=O)[O-])c2)nc(NC2CCCC2)n1	.	.	2.8µM*
CCOc1ccc(NC(=O)[C@H]2O[C@@H]3OC(C)(C)O[C@@H]3[C@H]3OC(C)(C)O[C@H]32)cc1	-1%	4%	.
O=C(c1cccc([N+](=O)[O-])c1)N1CCN(c2ccc(Nc3ccccc3)nn2)CC1	-6%	-12%	.
SMILES	Cruzain inh Det	Cruzain inh noDet	Papain counter
CC(C)c1cccc(C(C)C)c1NS(=O)(=O)c1cccs1	-8%	-12%	.
COc1ccc(CNCc2c(C(=O)O)c(C)n(Cc3ccccc3C)c2C)c(OC)c1	3%	-1%	.
COc1cc(OC)cc(C(=O)Nc2ccc3nc(N4CCC(C)CC4)cc(C)c3c2)c1	-21%	?	.
Cc1ccc2c(=O)cc(C(=O)Nc3sc4c(c3C(=O)NCC3CCCO3)CCCC4)oc2c1C (configuration not stated)	-1%	2%	.
CCCCNC(=O)c1ccc2nc(-c3ccco3)c(-c3ccco3)nc2c1	14µM*	16µM*	16µM*
Cc1cccc(Nc2nc(C#N)nc(NC3CCCC3)n2)c1	.	.	0.45µM*
Cc1ccc(CC(=O)N(Cc2nc(-c3ccc(C)cc3)no2)C(C)C)cc1	-3%	23%	.
O=C(c1ccc(OCCN2CCCCC2)cc1)c1c(-c2ccc(O)cc2)sc2cc(O)ccc12	-5%	-12%	-3%
CC(=O)N1CCN(C(=S)c2ccc(-c3ccc(Cl)cc3)o2)CC1	8.9µM*	?	16µM*
O=C(CSc1nnc(-c2ccccc2)c(-c2ccccc2)n1)NC1CCCC1	-4%	-19%	.
COc1ccc(NC(=O)N2CCCC3(CCN(S(C)(=O)=O)CC3)C2)cc1	1%	1%	.
CCC(C(=O)NC1CCCCC1)n1c(SCc2ccccc2F)nc2ccncc21 (configuration not stated)	13µM*	?	28µM*
NC1=NCCCC1	-5%	4%	.
Nc1ccc2c(c1)C(=O)C(=O)c1ccccc1-2	22µM*	?	16µM*

Compound activity as filed in PubChem BioAssay.
